From PubChem BioAssay (EPA / NIEHS)
Where “and” joins values, the source holds several entries; their conditions need not be identical. Equal entries are not always repeated. Results filed as inconclusive are left out. More than one record can exist for a structure, and the calls need not agree. Calls of active or inactive are those of the source. How the source made its calls: active means hit-call score of the fitted dose curve at least 0.9, where 1 is the maximum; inconclusive means response in the unintended direction; inactive means score below 0.9.

target: Estrogen receptor (Homo sapiens) (UniProt P03372); assay: OT_ER_ERaERa_0480: Odyssey Thera (OT) 8-hour HEK293T Protein-Complementation Assay for Estrogen Receptor-alpha/-alpha Homodimer (AID 2283351);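 further: rise in fluorescence from reassembled reporter fragments on ERα LBD homodimer in nucleus or whole cell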
Method in brief: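 HEK293T cells stably expressing a PCA pair of ER alpha LBD (residues 310-547) were dosed for 8 hours. The gain in fluorescence intensity, nuclear for agonists and whole-cell for antagonists, was measured by laser scanning cytometry against DMSO vehicle.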

Estrogen receptor (Homo sapiens), sequence (P03372 whole entry, looked up, the tested form may be a part): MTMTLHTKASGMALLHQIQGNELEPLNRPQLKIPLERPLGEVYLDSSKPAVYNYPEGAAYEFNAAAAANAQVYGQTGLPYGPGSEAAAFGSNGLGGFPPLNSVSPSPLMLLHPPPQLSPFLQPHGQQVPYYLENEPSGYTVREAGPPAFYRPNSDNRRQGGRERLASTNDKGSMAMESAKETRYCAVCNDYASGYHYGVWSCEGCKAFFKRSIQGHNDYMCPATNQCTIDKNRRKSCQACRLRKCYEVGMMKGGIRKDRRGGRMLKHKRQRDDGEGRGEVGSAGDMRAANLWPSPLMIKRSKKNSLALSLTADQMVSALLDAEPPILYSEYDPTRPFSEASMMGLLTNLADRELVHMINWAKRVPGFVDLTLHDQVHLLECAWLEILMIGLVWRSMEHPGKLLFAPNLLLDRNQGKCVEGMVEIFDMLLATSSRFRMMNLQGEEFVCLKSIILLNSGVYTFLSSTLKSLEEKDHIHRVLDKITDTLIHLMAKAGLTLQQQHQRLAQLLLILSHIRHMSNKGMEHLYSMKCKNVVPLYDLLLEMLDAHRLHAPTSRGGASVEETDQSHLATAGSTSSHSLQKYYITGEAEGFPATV

Row | SMILES | outcome
1 | C#C[C@]1(O)CC[C@H]2[C@@H]3CCC4=CC(=O)CC[C@@H]4[C@H]3CC[C@@]21CC | inactive
2 | O=C(O)c1ccccc1 | inactive
3 | CSC(=O)c1cccc2nnsc12 | inactive
4 | N[C@@H](Cc1cc(I)c(Oc2ccc(O)c(I)c2)c(I)c1)C(=O)O | inactive
5 | CCCCCOC(=O)COc1cc(N2C(=O)C3=C(CCCC3)C2=O)c(F)cc1Cl | inactive
6 | COCCO | inactive

target: T1, Estrogen receptor (Homo sapiens) + Estrogen receptor beta (Homo sapiens) (UniProt P03372+Q92731); assay: OT_ER_ERaERb_0480: Odyssey Thera (OT) 8-hour HEK293T Protein-Complementation Assay for Estrogen Receptor-alpha/-beta Heterodimer (AID 2283352)
Method in brief: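 Fluorescence increase from reconstituted reporter fragments, quantified by laser scanning cytometer, reflects ER-alpha/ER-beta heterodimer formation in human HEK293T cells. Exposure 8 h; positive-direction fitting against DMSO vehicle.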

T1 sequence (P03372 whole entry, looked up, the tested form may be a part): as above
T1 sequence (Q92731 whole entry, looked up, the tested form may be a part): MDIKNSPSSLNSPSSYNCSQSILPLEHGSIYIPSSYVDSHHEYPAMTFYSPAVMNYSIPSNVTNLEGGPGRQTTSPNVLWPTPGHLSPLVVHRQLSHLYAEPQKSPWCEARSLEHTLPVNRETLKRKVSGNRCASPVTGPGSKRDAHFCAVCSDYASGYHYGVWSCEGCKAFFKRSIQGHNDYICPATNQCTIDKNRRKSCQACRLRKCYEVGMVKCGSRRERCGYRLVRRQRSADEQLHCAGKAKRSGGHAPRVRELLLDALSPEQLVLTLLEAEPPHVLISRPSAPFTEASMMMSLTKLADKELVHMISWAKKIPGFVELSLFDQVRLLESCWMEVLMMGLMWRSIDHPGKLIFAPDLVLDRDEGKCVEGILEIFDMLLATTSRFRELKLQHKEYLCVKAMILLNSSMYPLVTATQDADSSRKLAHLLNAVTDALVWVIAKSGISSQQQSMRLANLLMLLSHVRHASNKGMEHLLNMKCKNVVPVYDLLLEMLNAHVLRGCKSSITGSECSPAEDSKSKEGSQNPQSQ

Row | SMILES | AC50 | outcome
7 | CC(C)CCCCCCc1ccc(O)cc1 | 1.36 µM (active) and 1.78 µM (active) and 1.89 µM (active) | 
8 | C#CCOC(=O)[C@@H](C)Oc1ccc(Oc2ncc(Cl)cc2F)cc1 |  | inactive
9 | O=C(O)C1(C(=O)Nc2ccc(Cl)cc2Cl)CC1 |  | inactive

target: Androgen Receptor/SRC-1 Co-activator, AR (gene 367) (UniProt P10275); assay: OT_AR_ARSRC1_0960: Odyssey Thera (OT) 16-hour HEK293T Protein-Complementation Assay for Androgen Receptor/SRC-1 Co-activator (AID 2283353);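 further: actives raise the signal above DMSO so potency reflects increased AR and SRC-1 complex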
Method in brief: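 Endpoint is gain-of-signal N/C fluorescence ratio in the 488 nm channel versus DMSO, from at least 400 cells per image, measured 16 h post-dosing. Cells: HEK293T stably carrying split-Venus AR/SRC-1 complementation constructs.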

Row | SMILES | outcome | AC50
10 | CCOC(=O)C(C)Oc1ccc(Oc2nc3ccc(Cl)cc3o2)cc1 (stereo not given) | inactive | 
11 | C[C@]12CC[C@@H]3c4ccc(O)cc4C[C@@H](CCCCCCCCCS(=O)CCCC(F)(F)C(F)(F)F)[C@H]3[C@@H]1CC[C@@H]2O (stereo not given in full) | inactive | 
12 | CCCCOCCOCCOCc1cc2c(cc1CCC)OCO2 | inactive | 
13 | CSC(=O)c1cccc2nnsc12 |  | 32.5 µM (active)
14 | COC(=O)CSc1cc(N=c2sc(=O)n3n2CCCC3)c(F)cc1Cl | inactive | 
15 | O=C(O)C1(C(=O)Nc2ccc(Cl)cc2Cl)CC1 | inactive | 

target: Androgen Receptor/SRC-1 Co-activator, AR (gene 367) (UniProt P10275); assay: OT_AR_ARSRC1_0480: Odyssey Thera (OT) 8-hour HEK293T Protein-Complementation Assay for Androgen Receptor/SRC-1 Co-activator (AID 2283354);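 further: hits raise the complementation signal above DMSO so AC50 marks enhancers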
Method in brief: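 After 8 h dosing, stably expressing HEK293T cells with split-Venus AR/SRC-1 fusions were imaged (488, 635nm). The 488nm N/C ratio per image gave the endpoint, analysed in the positive direction against DMSO.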

Row | SMILES | outcome | AC50
16 | CCOC(=O)C(C)Oc1ccc(Oc2nc3ccc(Cl)cc3o2)cc1 (stereo not given) | inactive | 
17 | C[C@]12CC[C@@H]3c4ccc(O)cc4C[C@@H](CCCCCCCCCS(=O)CCCC(F)(F)C(F)(F)F)[C@H]3[C@@H]1CC[C@@H]2O (stereo not given in full) | inactive | 
18 | CCCCOCCOCCOCc1cc2c(cc1CCC)OCO2 | inactive | 
19 | CSC(=O)c1cccc2nnsc12 |  | 22.4 µM (active)
20 | COC(=O)CSc1cc(N=c2sc(=O)n3n2CCCC3)c(F)cc1Cl | inactive | 

target: rat Mineralocorticoid Receptor (MR), Nr3c2 (gene 25672) (UniProt P22199); assay: NVS_NR_rMR: NovaScreen (NVS) Nuclear Receptor Binding Assay for rat Mineralocorticoid Receptor (MR) (AID 2283355)
Method in brief: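 Single-concentration duplicate screen (25 uM) of radioligand binding in adrenalectomized rat brain supernatant; scintillation detection 24 h after dosing. Positive and negative controls ran on each plate, and confirmed actives went to concentration-response.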

rat Mineralocorticoid Receptor (MR), Nr3c2 (gene 25672), sequence (P22199 whole entry, looked up): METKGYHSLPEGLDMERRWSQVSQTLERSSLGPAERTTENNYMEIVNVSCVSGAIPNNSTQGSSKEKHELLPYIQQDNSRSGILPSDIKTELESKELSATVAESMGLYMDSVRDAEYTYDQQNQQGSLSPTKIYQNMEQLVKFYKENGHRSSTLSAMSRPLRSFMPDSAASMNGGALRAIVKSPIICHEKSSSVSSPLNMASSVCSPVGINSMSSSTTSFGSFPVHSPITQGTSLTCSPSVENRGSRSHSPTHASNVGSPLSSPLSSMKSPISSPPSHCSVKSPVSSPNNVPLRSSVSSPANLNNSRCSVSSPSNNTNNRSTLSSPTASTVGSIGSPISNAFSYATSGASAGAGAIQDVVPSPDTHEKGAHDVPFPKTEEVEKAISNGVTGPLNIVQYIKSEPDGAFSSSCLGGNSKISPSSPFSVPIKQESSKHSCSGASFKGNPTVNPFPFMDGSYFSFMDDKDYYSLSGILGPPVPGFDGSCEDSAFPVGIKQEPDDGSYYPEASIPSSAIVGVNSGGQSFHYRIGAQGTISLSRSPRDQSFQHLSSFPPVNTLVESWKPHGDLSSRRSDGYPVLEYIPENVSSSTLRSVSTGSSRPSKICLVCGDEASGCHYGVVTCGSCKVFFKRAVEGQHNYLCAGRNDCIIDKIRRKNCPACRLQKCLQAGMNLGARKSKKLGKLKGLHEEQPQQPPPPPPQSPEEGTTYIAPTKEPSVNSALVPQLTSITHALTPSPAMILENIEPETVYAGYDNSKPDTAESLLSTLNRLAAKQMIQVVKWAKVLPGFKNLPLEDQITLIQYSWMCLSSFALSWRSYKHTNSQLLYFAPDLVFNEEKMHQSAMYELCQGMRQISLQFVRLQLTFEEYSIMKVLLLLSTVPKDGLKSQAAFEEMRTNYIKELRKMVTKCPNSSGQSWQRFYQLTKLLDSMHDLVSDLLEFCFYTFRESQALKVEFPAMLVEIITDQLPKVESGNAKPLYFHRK

Row | SMILES | AC50 | outcome
21 | C#C[C@]1(O)CC[C@H]2[C@@H]3CCC4=CC(=O)CC[C@@H]4[C@H]3CC[C@@]21CC | 0.0945 µM (active) | 
22 | S=C(S)NCCNC(=S)S.[Mn+2].[S-]C([S-])=NCCN=C([S-])[S-].[Zn+2] |  | inactive
23 | CC(C)(C)[C@@H](O)[C@@H](Cc1ccc(Cl)cc1)n1cncn1 |  | inactive
24 | COC(=O)c1ccc(I)cc1S(=O)(=O)NC(=O)Nc1nc(C)nc(OC)n1 |  | inactive

target: T1, Estrogen receptor (Homo sapiens) + Estrogen receptor beta (Homo sapiens); assay: OT_ER_ERaERb_1440: Odyssey Thera (OT) 24-hour HEK293T Protein-Complementation Assay for Estrogen Receptor-alpha/-beta Homodimer (AID 2283356);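 further: heteromer of ER alpha and ER beta binding domains; hits raise reporter fluorescence and both agonists and antagonists give an increase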
Method in brief: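 Fragment complementation between ER alpha (310-547) and ER beta (263-489) ligand-binding domains in HEK293T cells; signal read 24 h post-dosing by laser scanning cytometer. Gain of fluorescence relative to DMSO fitted.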

Row | SMILES | AC50 | outcome
25 | CC(C)CCCCCCc1ccc(O)cc1 | 2.25 µM (active) and 2.44 µM (active) | 
26 | C#CCOC(=O)[C@@H](C)Oc1ccc(Oc2ncc(Cl)cc2F)cc1 |  | inactive
27 | CCCCCOC(=O)COc1cc(N2C(=O)C3=C(CCCC3)C2=O)c(F)cc1Cl |  | inactive
28 | O=C(O)C1(C(=O)Nc2ccc(Cl)cc2Cl)CC1 |  | inactive

target: Estrogen receptor beta (Homo sapiens) (UniProt Q92731); assay: OT_ER_ERbERb_0480: Odyssey Thera (OT) 8-hour HEK293T Protein-Complementation Assay for Estrogen Receptor-beta/-beta Homodimer (AID 2283357);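 further: active means signal gain over DMSO baseline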
Method in brief: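 Fluorescence gain from complemented reporter fragments on ER-beta LBD homodimer in HEK293T was quantified against DMSO controls after 8 h treatment, fixation in 4% formaldehyde and Draq5 staining.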

Estrogen receptor beta (Homo sapiens), sequence (Q92731 whole entry, looked up, the tested form may be a part): as the sequence (Q92731 whole entry, looked up, the tested form may be a part) above

Row | SMILES | outcome | AC50
29 | CCOC(=O)C(C)Oc1ccc(Oc2nc3ccc(Cl)cc3o2)cc1 (stereo not given) | inactive | 
30 | CC(C)CCCCCCc1ccc(O)cc1 |  | 836 nM (active) and 1.48 µM (active) and 1.04 µM (active)
31 | CCCCOCCOCCOCc1cc2c(cc1CCC)OCO2 | inactive | 
32 | CCCCC(CC)COC(=O)c1ccccc1C(=O)O (stereo not given) | inactive | 
33 | CC(C)(C)[C@@H](O)[C@@H](Cc1ccc(Cl)cc1)n1cncn1 | inactive | 
34 | C#CCOC(=O)[C@@H](C)Oc1ccc(Oc2ncc(Cl)cc2F)cc1 | inactive | 
35 | S=C([S-])NCCNC(=S)[S-].[Mn+2] | inactive | 
36 | COC(=O)c1ccc(I)cc1S(=O)(=O)NC(=O)Nc1nc(C)nc(OC)n1 | inactive | 
37 | O=C(O)C1(C(=O)Nc2ccc(Cl)cc2Cl)CC1 | inactive | 
38 | CCCCCCC(C)OC(=O)COc1nc(F)c(Cl)c(N)c1Cl (stereo not given) | inactive | 
39 | CCC(C)OC(=O)N1CCCCC1CCO (stereo not given) | inactive | 
40 | C=CCOC(Cn1ccnc1)c1ccc(Cl)cc1Cl (stereo not given) | inactive | 
41 | c1ccc(Nc2ccccc2)cc1 |  | 50.8 µM (active)

target: Retinoic acid receptor alpha (Homo sapiens) (UniProt P10276); assay: NVS_NR_hRAR_Antagonist: NovaScreen (NVS) Nuclear Receptor Binding Assay for human Retinoic Acid Alpha Receptor Antagonism (RAR) (AID 2283358)
Method in brief: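 Chemicals were first tested in duplicate at 25 uM, then actives in concentration series, in a cell-free TR-FRET antagonist binding format. Measurements were taken 2 hours after dosing and loss of signal was evaluated against DMSO controls.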

Retinoic acid receptor alpha (Homo sapiens), sequence (P10276 whole entry, looked up): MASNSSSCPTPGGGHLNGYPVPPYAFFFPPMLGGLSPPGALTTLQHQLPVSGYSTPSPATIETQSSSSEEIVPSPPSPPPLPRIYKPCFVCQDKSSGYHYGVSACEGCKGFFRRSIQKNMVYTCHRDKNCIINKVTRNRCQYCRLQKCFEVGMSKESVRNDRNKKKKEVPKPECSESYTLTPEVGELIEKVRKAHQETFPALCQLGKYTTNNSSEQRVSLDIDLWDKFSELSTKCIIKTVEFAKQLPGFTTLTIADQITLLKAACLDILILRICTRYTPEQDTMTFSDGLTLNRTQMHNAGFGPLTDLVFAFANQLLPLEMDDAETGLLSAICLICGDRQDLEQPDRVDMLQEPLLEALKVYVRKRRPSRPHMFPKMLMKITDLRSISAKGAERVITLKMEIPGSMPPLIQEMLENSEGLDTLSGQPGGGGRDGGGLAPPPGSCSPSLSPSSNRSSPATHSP

Row | SMILES | outcome
42 | COC(=O)c1ccc(CNS(C)(=O)=O)cc1S(=O)(=O)NC(=O)Nc1nc(OC)cc(OC)n1 | inactive
43 | CCCCCOC(=O)COc1cc(N2C(=O)C3=C(CCCC3)C2=O)c(F)cc1Cl | inactive
44 | O=C(O)C1(C(=O)Nc2ccc(Cl)cc2Cl)CC1 | inactive

target: human Peroxisome Proliferator-activated Receptor alpha (PPARa), PPARA (gene 5465) (UniProt Q07869); assay: NVS_NR_hPPARa: NovaScreen (NVS) Nuclear Receptor Binding Assay for human Peroxisome Proliferator-activated Receptor alpha (PPARa) (AID 2283359);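 further: activity means loss of TR-FRET signal versus DMSO baseline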
Method in brief: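 One-hour incubation, cell-free extracted protein, TR-FRET binding readout; signal loss vs DMSO scored. Screen: 25 uM duplicates, confirmatory dose series for actives.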

human Peroxisome Proliferator-activated Receptor alpha (PPARa), PPARA (gene 5465), sequence (Q07869 whole entry, looked up): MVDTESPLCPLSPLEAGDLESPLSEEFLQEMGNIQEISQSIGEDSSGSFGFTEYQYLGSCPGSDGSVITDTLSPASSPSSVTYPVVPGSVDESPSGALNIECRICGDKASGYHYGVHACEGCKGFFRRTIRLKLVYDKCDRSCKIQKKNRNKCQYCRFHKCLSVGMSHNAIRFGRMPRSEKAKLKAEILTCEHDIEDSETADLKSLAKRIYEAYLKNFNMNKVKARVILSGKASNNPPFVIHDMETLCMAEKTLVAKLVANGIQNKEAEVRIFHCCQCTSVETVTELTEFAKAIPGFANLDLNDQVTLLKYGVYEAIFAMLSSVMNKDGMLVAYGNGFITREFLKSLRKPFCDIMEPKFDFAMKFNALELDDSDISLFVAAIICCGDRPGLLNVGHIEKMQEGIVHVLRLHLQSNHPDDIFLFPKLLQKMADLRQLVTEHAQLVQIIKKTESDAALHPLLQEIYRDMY

Row | SMILES | outcome | AC50
45 | CC(C)CCCCCCc1ccc(O)cc1 | inactive | 
46 | S=C(S)NCCNC(=S)S.[Mn+2].[S-]C([S-])=NCCN=C([S-])[S-].[Zn+2] | inactive | 12.5 µM (active)
47 | N[C@@H](Cc1cc(I)c(Oc2ccc(O)c(I)c2)c(I)c1)C(=O)O | inactive | 27.3 µM (active) and 20 µM (active)
48 | C=CCOC(Cn1ccnc1)c1ccc(Cl)cc1Cl (stereo not given) | inactive | 

target: PGR (gene 5241) (UniProt P06401); assay: NVS_NR_hPR: NovaScreen (NVS) Nuclear Receptor Binding Assay for human Progestron Receptor (PR) (AID 2283360);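 further: active means loss of bound radioligand signal versus DMSO baseline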
Method in brief: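 T47D lysate; tritiated or iodinated radioligand; scintillation count at 18 h. DMSO = negative control/baseline. Primary: 25 uM, duplicate. Secondary: concentration series for actives.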

PGR (gene 5241), sequence (P06401 whole entry, looked up): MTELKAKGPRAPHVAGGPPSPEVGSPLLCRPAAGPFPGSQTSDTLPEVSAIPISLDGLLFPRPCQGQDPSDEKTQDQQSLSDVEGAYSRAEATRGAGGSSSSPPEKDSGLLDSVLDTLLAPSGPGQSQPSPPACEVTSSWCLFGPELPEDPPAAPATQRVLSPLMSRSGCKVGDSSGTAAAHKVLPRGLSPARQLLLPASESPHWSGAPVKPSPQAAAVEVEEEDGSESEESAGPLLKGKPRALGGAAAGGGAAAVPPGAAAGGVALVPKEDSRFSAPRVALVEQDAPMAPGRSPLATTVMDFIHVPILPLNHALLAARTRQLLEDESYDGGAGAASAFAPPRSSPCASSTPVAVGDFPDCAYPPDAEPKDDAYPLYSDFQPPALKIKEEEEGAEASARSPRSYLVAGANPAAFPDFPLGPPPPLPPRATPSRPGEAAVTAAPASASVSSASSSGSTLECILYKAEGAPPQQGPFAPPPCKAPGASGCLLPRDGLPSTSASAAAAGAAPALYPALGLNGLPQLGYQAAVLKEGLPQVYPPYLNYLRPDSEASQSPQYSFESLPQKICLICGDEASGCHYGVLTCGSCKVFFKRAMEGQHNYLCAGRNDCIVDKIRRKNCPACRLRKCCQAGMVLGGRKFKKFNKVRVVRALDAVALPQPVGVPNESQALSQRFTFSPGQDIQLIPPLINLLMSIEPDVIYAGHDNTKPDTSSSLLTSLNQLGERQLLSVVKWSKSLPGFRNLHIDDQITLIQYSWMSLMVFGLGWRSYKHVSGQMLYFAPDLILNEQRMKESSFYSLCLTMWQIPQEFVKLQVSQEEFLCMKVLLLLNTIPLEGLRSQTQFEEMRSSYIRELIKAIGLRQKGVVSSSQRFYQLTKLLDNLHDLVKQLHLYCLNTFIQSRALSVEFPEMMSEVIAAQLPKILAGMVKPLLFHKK

Row | SMILES | outcome
49 | CCCCOCCOCCOCc1cc2c(cc1CCC)OCO2 | inactive
50 | O=C(O)C1(C(=O)Nc2ccc(Cl)cc2Cl)CC1 | inactive
51 | c1ccc(Nc2ccccc2)cc1 | inactive

target: Glucocorticoid receptor (Homo sapiens) (UniProt P04150); assay: NVS_NR_hGR: NovaScreen (NVS) Nuclear Receptor Binding Assay for human Glucocorticoid Receptor (GR) (AID 2283363);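 on AC50: activity is loss of specific radioligand binding signal relative to DMSO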
Method in brief: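 Single-readout cell-free binding: radioligand plus extracted receptor, 16-hour dosing, filter radiodetection; 25 uM duplicate primary, concentration series secondary.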

Glucocorticoid receptor (Homo sapiens), sequence (P04150 whole entry, looked up): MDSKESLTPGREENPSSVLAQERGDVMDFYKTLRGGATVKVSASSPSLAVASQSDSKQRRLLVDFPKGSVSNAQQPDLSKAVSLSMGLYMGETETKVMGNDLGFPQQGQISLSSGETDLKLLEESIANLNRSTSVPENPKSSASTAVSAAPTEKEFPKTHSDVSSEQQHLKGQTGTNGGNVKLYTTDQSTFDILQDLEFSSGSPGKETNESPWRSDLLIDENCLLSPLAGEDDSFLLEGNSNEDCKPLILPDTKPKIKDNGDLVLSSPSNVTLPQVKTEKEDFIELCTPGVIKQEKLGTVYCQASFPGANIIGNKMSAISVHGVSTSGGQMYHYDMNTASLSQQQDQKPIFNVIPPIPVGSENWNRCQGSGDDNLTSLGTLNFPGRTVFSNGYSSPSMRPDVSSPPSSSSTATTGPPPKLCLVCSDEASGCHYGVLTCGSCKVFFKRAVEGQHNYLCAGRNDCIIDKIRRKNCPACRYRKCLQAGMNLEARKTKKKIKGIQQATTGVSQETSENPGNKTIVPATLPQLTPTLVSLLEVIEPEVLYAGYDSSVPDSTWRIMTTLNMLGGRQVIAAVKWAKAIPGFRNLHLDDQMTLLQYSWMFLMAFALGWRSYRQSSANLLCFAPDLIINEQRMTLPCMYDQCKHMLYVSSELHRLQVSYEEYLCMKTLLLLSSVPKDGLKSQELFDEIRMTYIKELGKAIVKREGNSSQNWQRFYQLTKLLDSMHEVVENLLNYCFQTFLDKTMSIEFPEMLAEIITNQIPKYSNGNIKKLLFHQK

Row | SMILES | AC50 | outcome
52 | CC(C)CCCCCCc1ccc(O)cc1 | 7.09 µM (active) and 16.2 µM (active) and 15.9 µM (active) | 
53 | C[C@]12CC[C@@H]3c4ccc(O)cc4C[C@@H](CCCCCCCCCS(=O)CCCC(F)(F)C(F)(F)F)[C@H]3[C@@H]1CC[C@@H]2O (stereo not given in full) | 13.1 µM (active) | inactive
54 | CSC(=O)c1cccc2nnsc12 |  | inactive
55 | CCCCC(CC)COC(=O)c1ccccc1C(=O)O (stereo not given) | 7.38 µM (active) | 
56 | S=C([S-])NCCNC(=S)[S-].[Mn+2] | 10.1 µM (active) | 
57 | C=CCOC(Cn1ccnc1)c1ccc(Cl)cc1Cl (stereo not given) | 15.4 µM (active) | 
